# Screening data from PubChem.
# Compounds with a hit are over-represented: about 21% of the library has one in this group of screens.
# Cycloheximide cs = counter-screen hit for Shiga toxin inhibitors, cycloheximide; cell reporter, cycloheximide protein synthesis inhibition counterscreen; max response, %; 300,000 compounds, 12% hits; AID 2314; in the data active = max response mostly above about 13%, no sharp cut-off; inactive = mostly below about 14%; note: read at 38.3 µM for the half of the compounds with a filed dose; 0% is about no effect
# SARS PLpro yeast = SARS-CoV PLP inhibition in yeast; AID 485353; S. cerevisiae expressing SARS-CoV PLpro, growth rescue; 330,000 compounds, 0.19% hits; Potency, µM (highest dose often 32.9 µM), for inactives: at the top dose activity, positive = growth rescue, most hits filed as activators; note: potency is the fitted concentration of half-maximal effect; 0% is about no effect; nearly all actives have a fitted effect of over 55% in size
# NS1 inh = influenza NS1 inhibition; Potency, µM (titrated, usually from 46.1 µM), without a hit: at the highest dose activity, positive = more growth; 270,000 compounds, 0.4% hits; AID 2326; note: potency is the fitted concentration of half-maximal effect; actives are rising curves; nearly all actives have a fitted effect of over 50% in size
#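 Recovery from NS1-induced slow growth read by OD600 in budding yeast switched to galactose assay medium (pH 6.0, -URA) at 1:100 dilution. Compound 23 nl per well; the matching strain lacking NS1 serves as control.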
# Shiga inhibitor = blocks Shiga toxin action in Vero cells; Vero cells, Shiga toxin protein synthesis inhibition reporter; inhibition, % at 38.7 µM; 290,000 compounds, 9.2% hits; in the data active = inhibition mostly above about 28%, no sharp cut-off; inactive = mostly below about 43%; note: 0% is about no effect
# Pf growth 96h = P. falciparum growth inhibition at 96 hour, primary screen for plastid delayed-death inhibitors; Potency, µM (titrated, usually from 28.7 µM), for inactives: at the top dose activity change, negative = inhibition, usual class: inhibitors; 320,000 compounds, 6.9% hits; P. falciparum luciferase reporter growth, 96 h; AID 504834; active = well fitted inhibition curve with a large enough effect; inconclusive = small, poorly fitted or top-dose-only effect, or another doubt; inactive = no such curve, though single readings can be large or run the other way; note: potency is the fitted concentration of half-maximal effect; % is set by controls: 0 for no effect and ±100 for the full control effect
#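 Erythrocytes infected with luciferase-expressing P. falciparum were dispensed at 2% hematocrit and 0.05% parasitemia (final), then incubated with compounds 96 hours at 37 C in 5% CO2. Luminescence after detection reagent addition reported growth.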
# Pf growth 48h = inhibits P. falciparum growth in the first generation, 48 h. P. falciparum luciferase growth in erythrocytes, 48 h. Potency, µM (top dose mostly 28.7 µM), without a hit: at the top dose activity change, negative = inhibition, usual class: inhibitors. 310,000 compounds, 5.9% hits; active = well fitted inhibition curve with a large enough effect; inconclusive = small, poorly fitted or top-dose-only effect, or another doubt; inactive = no such curve, though single readings can be large or run the other way; note: potency is the fitted concentration of half-maximal effect; % is set by controls: 0 for no effect and ±100 for the full control effect
#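 Here the parasites carry a stable luciferase gene and grow inside erythrocytes in Albumax-based RPMI medium with compound for one erythrocytic cycle. Activity is scored as loss of luminescent signal.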
# Starred values were filed as active, the others as inactive; i = inactive; ? = inconclusive; / = no result shown. Unless noted, calls come from the whole dose curve.
SMILES,Cycloheximide cs,SARS PLpro yeast,NS1 inh,Shiga inhibitor,Pf growth 96h,Pf growth 48h
CCOc1ccc(NC(=O)c2ccc3nccnc3c2)cc1,52*,8%,-12%,62,/,102%
Cc1ccnc(SCC(=O)N2CCc3ccccc32)n1,32*,1%,-5%,73*,290%,77%
COc1cccc(C2c3c(C)nn(-c4ccc([N+](=O)[O-])cc4)c3N=C3C(=O)Nc4ccccc4N32)c1 (stereo not drawn),1,0%,/,-9,?,?
COc1ccccc1NC(=O)c1ccccc1NC(=O)c1ccccc1C(=O)O,16*,1%,?,/,?,32%
CCN(CC)C(=O)C1CCN(Cc2ccc(OCc3ccccc3)cc2)CC1,-4,2%,-29%,12,?,11%
O=C(O)c1ccc(/C=C/c2ccc3cccc(O)c3n2)cc1,41*,-7%,/,82*,1%,179%
CC/C(=N\NC(=O)c1ccoc1C)c1ccc(C)o1,82*,-6%,6%,149*,25%,156%
O=C1c2ccccc2NC(c2ccccc2Cl)N1N=C1CCCCCC1 (stereo not drawn),37*,-15%,7%,89*,-9%,97%
CCOc1ccc(S(=O)(=O)Nc2cccc(C(=O)NCC(c3ccco3)N3CCCC3)c2)cc1 (stereo not drawn),/,-1%,/,/,?,?
N#CC1=C(N)OC2=C(C(=O)CC(c3ccco3)C2)C1c1ccc(OCc2c(F)cccc2Cl)cc1 (stereo not drawn),5,-4%,11%,11,26%,?
CCc1ccc(C(C(=O)NCCOC)N(C(=O)Cn2nnc3ccccc32)c2cccnc2)cc1 (stereo not drawn),-3,16%,4%,-5,?,-7%
Cc1ccc(CSCCNC(=O)CSc2ccccc2)cc1,-2,-15%,-14%,-2,-21%,-4%
COc1ccc(CC(=O)Nc2cccc(SC)c2)cc1,17*,-14%,-35%,19,-2%,14%
CCN(CC)c1ccc(/C=N/NC(=S)NCc2ccccc2)cc1,-5,12%,0%,-9,9.3µM*,13µM*
CCc1ccc(OCC(=O)O/N=C(\N)c2ccncc2)cc1,62*,-6%,-32%,76*,?,54%
C=C1C(=O)OC(CCCCCCCC)C1C(=O)O (stereo not drawn),-4,/,/,-9,/,/
CCOc1ccc(CNC(=O)C2CCN(S(=O)(=O)CC)CC2)cc1OC,-5,-2%,0%,-14,i,45%
CSCC[C@H](NC(=O)[C@H](CC(C)C)N(C)C(=O)[C@@H]1CCCN1C(=O)[C@H](Cc1ccccc1)NC(=O)[C@H](Cc1ccccc1)NC(=O)CCC(C)N)C(=O)O (stereo partly drawn),-6,/,/,-4,/,/
COc1ccc(Cl)cc1NC(=S)NCc1ccccn1,14,-4%,7%,2,?,16%
Oc1ccc(Cl)cc1-c1cc(-c2ccccc2)n[nH]1,18*,-24%,-79%,31,-29%,7.4µM*
COC(=O)c1ccc(C(=O)Nc2ccc(N)cc2N)cc1,-3,-2%,-1%,6,-9%,4.1µM*
COc1cccc(-c2noc(C3CCCN(C(=O)c4cccc(F)c4)C3)n2)c1 (stereo not drawn),35*,-2%,1%,45*,?,?
O=C(CSc1nc2ccccc2o1)N/N=C/c1ccco1,21*,-2%,-13%,50*,134%,134%
COc1ccc(CNC(=O)C(=O)c2cn(CC(=O)N3CCOCC3)c3ccccc23)cc1,15,-4%,-7%,25,-2%,34%
S=C(NCc1ccco1)N1CCC(c2nc3ccccc3o2)CC1,-2,1%,/,-7,-15%,4%
O=C(CCN1C(=O)S/C(=C\C=C\c2ccccc2)C1=O)Nc1ccc(O)cc1,32*,10%,-10%,52*,58%,66%
CCCC(c1nnnn1CS(=O)(=O)c1ccc(C)cc1)N1CCN(CC)CC1 (stereo not drawn),-4,0%,-3%,6,26%,?
Cc1nc2sccn2c(=O)c1S(=O)(=O)Nc1cccc(Cl)c1C,-3,0%,-12%,-1,?,-2%
COc1cccc(OC)c1OCC(=O)Nc1ccc(S(=O)(=O)N2CCCC2)cc1,/,-1%,/,/,/,/
C/C(=N\NC(=O)c1ccccc1)c1cccc(Br)c1,48*,-1%,/,124*,3%,58%
